According to PubChem BioAssay (Tox21):
Values joined by “and” are separate entries in the source; they are usually repeats but may differ in a detail not shown here. Equal values may be shown once. Records with an inconclusive call do not appear. Where a call stands in place of a potency, no number is given. Where a structure was tested more than once in an assay, its records may differ in their call. Active and inactive are the calls of the source. Unless noted, calls follow the shape of the dose curve; as a rule, active = well fitted curve in the direction sought with a large enough effect in the repeat runs; inconclusive = weak or mixed curves; inactive = no such curve, though single readings can be large; an effect the other way counts as inactive or inconclusive.

Columns and labels:
[1] = target: Retinoic acid receptor RXR-alpha (Homo sapiens) (UniProt P19793); assay: qHTS assay to identify small molecule agonists of the RXR signaling pathway (AID 1159527; calls by dose curve; also: nearly all actives have a fitted effect of over 35% in size)
Outline: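 Compounds in DMSO were added to RXR-alpha-UAS-bla HEK 293T cells kept in 2% charcoal-stripped serum, and incubated 16 hr at 37 C with 5% CO2. Reporter signal came from a 2 hr B/G FRET substrate step.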

[2] = qHTS assay to identify small molecule antagonists of the retinoic acid receptor (RAR) signaling pathway (AID 1159552; also: nearly all actives have a fitted effect of over 50% in size)
Outline: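 Antagonism of retinol-induced RARE reporter activity was measured in C3RL4 cells. Exposure to compounds and 1 uM final retinol lasted 6 hr at 37 C, with luminescence as endpoint.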

[3] = qHTS assay to identify small molecule agonists of the retinoic acid receptor (RAR) signaling pathway (AID 1159553); also: potency is read from the fitted curve at half-maximal effect
Outline: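 Activation of retinol signaling was monitored via a RARE luciferase reporter in C3RL4 cells. After 6 hr compound treatment at 37 C, detection reagent was added for 30 min at room temperature before luminescence reading.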

[4] = qHTS assay to identify small molecule antagonists of the estrogen related receptor (ERR) signaling pathway from Tox21 library - cell viability counter screen (AID 1224834); also: nearly all actives have a fitted effect of over 30% in size; also: potency is read from the fitted curve at half-maximal effect
Outline: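 CellTiter-Fluor fluorescence measured; ERR cells; 17.5 h compound incubation at 37 C; 30 min reagent step.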

[5] = target: Luciferin 4-monooxygenase (Photinus pyralis) (UniProt P08659); assay: qHTS assay to identify small molecule inhibitors of firefly luciferase (AID 1224835); also: nearly all actives have a fitted effect of over 25% in size; also: potency is read from the fitted curve at half-maximal effect
Outline: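 Inhibition of purified Photinus luciferase is measured by luminescence. Substrate levels (D-luciferin, ATP) sit at their KM values. Each compound is tested in a concentration series.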

[6] = qHTS assay to identify small molecule agonists of the constitutive androstane receptor (CAR) signaling pathway - cell viability counter screen (AID 1224836); also: series mostly up to about 92 µM; nearly all actives have a fitted effect of over 45% in size
Outline: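 Double-stable HepG2 hepatoma cells (hCAR plus CYP2B6-2.2kb) are treated for 23 h at 37 C with test compounds in 15-point concentration series. PK11195 at 0.75 uM final is co-added. Cell viability is quantified by CellTiter-Fluor.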

[7] = qHTS assay to identify small molecule antagonists of the constitutive androstane receptor (CAR) signaling pathway - cell viability counter screen (AID 1224837); also: series mostly up to about 92 µM; nearly all actives have a fitted effect of over 45% in size
Outline: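 Using CellTiter-Fluor, viability is scored in HepG2 cells stably carrying hCAR and a 2.2kb CYP2B6 reporter after 23 hr compound exposure across 15 concentrations, with CITCO present at 50 nM.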

[8] = target: Nuclear receptor subfamily 1 group I member 3 (Homo sapiens) (UniProt Q14994); assay: qHTS assay to identify small molecule antagonists of the constitutive androstane receptor (CAR) signaling pathway (AID 1224838);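 also: HepG2 cells stably expressing hCAR with CYP2B6 luciferase reporter stimulated by CITCO; nearly all actives have a fitted effect of over 40% in size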; also: potency is read from the fitted curve at half-maximal effect
Outline: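 Reporter luminescence was quantified after 24 h exposure of hCAR/CYP2B6-2.2kb double-stable HepG2 cells to compounds at 15 concentrations in the presence of 50 nM CITCO final.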

[9] = qHTS assay to identify small molecule antagonists of the estrogen related receptor signaling pathway with the pleiotropic PPARgamma coactivator (PGC) from Tox21 10K library - cell viability counter screen (AID 1224840; active = well fitted cell-killing curve with a large enough effect in the repeat runs, not every such curve was filed as active; also: nearly all actives have a fitted effect of over 40% in size)
Outline: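 Here the PGC/ERR cells serve as a cytotoxicity control: they are exposed to compounds for 17.5 hours at 37 C, and live-cell signal is quantified using CellTiter-Fluor fluorescence.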

[10] = qHTS assay to identify small molecule antagonists of the estrogen related receptor signaling pathway with the pleiotropic PPARgamma coactivator (PGC) from Tox21 10K library (AID 1224841; call rule not given here; also: series mostly up to about 92 µM; actives are mostly falling curves and most rising ones were filed inactive; nearly all actives have a fitted effect of over 50% in size)
Outline: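 Each well held 2,000 PGC/ERR cells, pre-incubated six hours (37 C, 5% CO2). Test substances in DMSO were added by pin tool and left for 18 h at 37 C before luciferase detection by One-Glo.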

[11] = qHTS assay to identify small molecule agonists of the estrogen related receptor signaling pathway with the pleiotropic PPARgamma coactivator (PGC) from Tox21 10K library (AID 1224842); also: nearly all actives have a fitted effect of over 15% in size
Outline: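 Luminescence from One-Glo (30 min, room temperature) measured after PGC/ERR cells had 18 h at 37 C with pinned compound (23 nL in DMSO). Cells had been seeded at 2,000 per well and pre-incubated 6 h.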

[12] = qHTS assay to identify small molecule antagonists of the retinoid acid receptor (RAR) signaling pathway - cell viability counter screen (AID 1159551); also: nearly all actives have a fitted effect of over 35% in size
Outline: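 Seed C3RL4 cells; next day add compound, then retinol to 1 uM final; incubate 6 h at 37 C; add CellTiter-Glo; read luminescence after 30 min at RT.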

[13] = target: Nuclear receptor subfamily 1 group I member 3 (Homo sapiens) (UniProt Q14994); assay: qHTS assay to identify small molecule agonists of the constitutive androstane receptor (CAR) signaling pathway (AID 1224839); also: nearly all actives have a fitted effect of over 15% in size; also: potency is read from the fitted curve at half-maximal effect
Outline: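 Readout: firefly luciferase luminescence via ONE-Glo. System: HepG2 double-stable for hCAR and CYP2B6-2.2kb. Conditions: 15-point compound titration, PK11195 at 0.75 uM final, 24 h incubation.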

[14] = qHTS assay to identify small molecule agonists of the RXR signaling pathway - cell viability counter screen (AID 1159529);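 also: HEK 293T cells carrying an RXR-alpha UAS beta-lactamase reporter; series mostly up to about 77 µM; nearly all actives have a fitted effect of over 50% in size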
Outline: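 Counter screen: CellTiter-Glo luminescence. Cells: RXR-alpha-UAS-bla HEK 293T. Medium: 2% charcoal-stripped FBS. Treatment: 16 h, 37 C. Reagent incubation: 30 min, RT.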

Nuclear receptor subfamily 1 group I member 3 (Homo sapiens), sequence (Q14994 whole entry, looked up): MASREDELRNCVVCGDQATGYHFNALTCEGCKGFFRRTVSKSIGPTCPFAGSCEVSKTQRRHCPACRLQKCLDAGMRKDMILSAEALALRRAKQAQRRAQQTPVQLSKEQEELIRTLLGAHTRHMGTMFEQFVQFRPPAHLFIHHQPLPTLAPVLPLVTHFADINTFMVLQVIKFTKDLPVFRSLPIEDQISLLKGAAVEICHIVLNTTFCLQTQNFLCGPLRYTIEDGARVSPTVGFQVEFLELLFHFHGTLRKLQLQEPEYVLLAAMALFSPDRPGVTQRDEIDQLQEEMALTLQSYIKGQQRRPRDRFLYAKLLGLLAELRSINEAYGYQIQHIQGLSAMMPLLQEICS
Luciferin 4-monooxygenase (Photinus pyralis), sequence (P08659 whole entry, looked up): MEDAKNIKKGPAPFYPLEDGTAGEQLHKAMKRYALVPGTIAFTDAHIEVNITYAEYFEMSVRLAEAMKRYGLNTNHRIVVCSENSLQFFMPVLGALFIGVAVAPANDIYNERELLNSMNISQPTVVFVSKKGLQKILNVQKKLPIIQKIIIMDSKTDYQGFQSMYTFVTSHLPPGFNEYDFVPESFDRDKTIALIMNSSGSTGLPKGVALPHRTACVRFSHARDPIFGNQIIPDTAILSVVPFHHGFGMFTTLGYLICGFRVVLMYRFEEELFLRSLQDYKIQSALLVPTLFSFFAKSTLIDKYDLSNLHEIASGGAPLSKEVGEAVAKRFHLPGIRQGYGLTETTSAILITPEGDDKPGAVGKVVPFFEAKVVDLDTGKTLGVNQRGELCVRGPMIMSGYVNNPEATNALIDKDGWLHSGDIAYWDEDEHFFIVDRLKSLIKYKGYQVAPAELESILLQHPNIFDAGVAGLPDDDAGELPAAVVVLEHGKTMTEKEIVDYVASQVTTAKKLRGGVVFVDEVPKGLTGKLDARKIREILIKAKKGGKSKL
Retinoic acid receptor RXR-alpha (Homo sapiens), sequence (P19793 whole entry, looked up): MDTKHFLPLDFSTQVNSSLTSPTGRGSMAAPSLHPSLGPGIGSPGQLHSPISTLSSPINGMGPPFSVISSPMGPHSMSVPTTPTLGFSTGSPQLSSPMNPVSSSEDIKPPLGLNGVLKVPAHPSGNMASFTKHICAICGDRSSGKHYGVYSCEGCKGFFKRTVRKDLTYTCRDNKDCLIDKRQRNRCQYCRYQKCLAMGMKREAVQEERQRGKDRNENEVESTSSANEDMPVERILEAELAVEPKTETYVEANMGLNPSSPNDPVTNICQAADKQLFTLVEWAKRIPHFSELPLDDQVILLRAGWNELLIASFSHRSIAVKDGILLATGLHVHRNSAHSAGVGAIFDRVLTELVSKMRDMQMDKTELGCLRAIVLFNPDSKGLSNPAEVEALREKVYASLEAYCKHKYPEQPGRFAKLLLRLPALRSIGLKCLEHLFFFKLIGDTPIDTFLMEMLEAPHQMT

Structure (SMILES) | Potency [1] | Potency [2] | Potency [3] | Potency [4] | Potency [5] | Potency [6] | Potency [7] | Potency [8] | Potency [9] | Potency [10] | Potency [11] | outcome [12] | Potency [13] | outcome [14]
O=P1(NCCCl)OCCCN1CCCl (stereo unspecified) | inactive | inactive | inactive | inactive | inactive | inactive | inactive | inactive | inactive | inactive | inactive | – | – | –
CCCCCCCCCCCCCCCCCC(=O)O | inactive | inactive | inactive | inactive | 70.5 µM (active) and inactive | inactive | – | – | inactive | – | – | inactive | – | –
CN(C)C(=O)Nc1cccc(C(F)(F)F)c1 | inactive | inactive | inactive | inactive | inactive | inactive | – | inactive | inactive | – | – | inactive | inactive | –
O=C(O)Cc1ccccc1 | inactive | inactive | inactive | inactive | inactive | inactive | – | inactive | inactive | inactive | inactive | – | inactive | –
COP(=S)(OC)Oc1ccc(SC)c(C)c1 | inactive | inactive | 19.3 µM (active) | inactive | – | inactive | inactive | inactive | inactive | – | – | inactive | 60.4 µM (active) and 54.5 µM (active) and 23.7 µM (active) | –
O=C(O)COc1ccccc1 | inactive | – | – | inactive | inactive | inactive | – | inactive | inactive | – | – | inactive | inactive | –
O=[N+]([O-])c1cc([As](=O)(O)O)ccc1O | inactive | inactive | inactive | 60.7 µM (active) | inactive | inactive | – | – | inactive | inactive | inactive | – | – | –
Cl/C=C/Cl | inactive | inactive | inactive | inactive | inactive | inactive | – | – | inactive | – | – | – | – | –
O=C(O)C(Br)Br | inactive | – | – | inactive | inactive | inactive | – | inactive | inactive | – | – | – | inactive | –
C[C@]12CC[C@H](O)CC1=CC[C@@H]1[C@@H]2CC[C@]2(C)C(=O)CC[C@@H]12 | – | inactive | inactive | inactive | inactive | inactive | – | inactive | inactive | – | – | inactive | inactive | inactive
C/C=C/c1ccc2c(c1)OCO2 | inactive | inactive | inactive | inactive | inactive | inactive | inactive | inactive | inactive | – | – | – | inactive | –
C[C@H]1C(=O)O[C@@H]2CCN3CC=C(COC(=O)[C@](C)(O)[C@]1(C)O)[C@H]23 | inactive | inactive | inactive | inactive | inactive | inactive | – | – | inactive | – | – | inactive | – | –
Sc1ccccc1 | – | – | – | inactive | inactive | inactive | inactive | 62 µM (active) and inactive | inactive | – | – | – | inactive | –
